Bioassay records from PubChem.
Most compounds without a hit are left out; they make up all but 21% or so of the library.
Pf growth 48h: P. falciparum growth inhibition at 48 hours (one generation). P. falciparum luciferase growth in erythrocytes, 48 h. Potency, µM (top dose mostly 28.7 µM), without a hit: top-dose activity change, negative = inhibition, usual class: inhibitors. 310,000 tested, 5.9% active. AID 504832; also: potency is read from the fitted curve at half-maximal effect; % is scaled to controls: 0 for no effect and ±100 for the full control effect
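Luciferase-expressing parasites in RBCs, 2% Hct / 0.1% parasitemia final; RPMI 1640 + 0.5% Albumax; 37 C, 5% CO2, one generation; luminescence read-out, lower signal = inhibition.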
Shiga toxin inh: blocks Shiga toxin action in Vero cells. inhibition, % at 38.7 µM. 290,000 tested, 9.2% active. Vero cells, Shiga toxin protein synthesis inhibition reporter; in the data active = inhibition mostly above about 28%, no sharp cut-off; inactive = mostly below about 43%; also: 0% is about no effect
Pf growth 96h: inhibits malaria parasite growth, 96 h | P. falciparum luciferase reporter growth, 96 h | Potency, µM (doses to about 28.7 µM), inactives show top-dose activity change, negative = inhibition, usual class: inhibitors | 320,000 tested, 6.9% active; also: potency is read from the fitted curve at half-maximal effect; % is scaled to controls: 0 for no effect and ±100 for the full control effect
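Two parasite generations (96 h, 37 C, 5% CO2) of compound exposure in infected erythrocytes (0.05% parasitemia, 2% hematocrit). Luciferase-reporter P. falciparum; decreased luminescence indicates inhibited growth, aimed at apicoplast-acting delayed death.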
NS1 function inh: inhibitors of influenza NS1 protein function. Potency, µM (doses to about 46.1 µM), inactives show top-dose activity, positive = more growth. AID 2326. 270,000 tested, 0.4% active; calls by dose curve; also: potency is read from the fitted curve at half-maximal effect; actives are rising curves; nearly all actives have a fitted effect of over 50% in size
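Recovery from NS1-induced slow growth read by OD600 in budding yeast switched to galactose assay medium (pH 6.0, -URA) at 1:100 dilution. Compound 23 nl per well; the matching strain lacking NS1 serves as control.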
Sm TGR inh: S. mansoni TGR enzyme inhibition; 360,000 tested, 3% active; Potency, µM (top dose mostly 114 µM), inactives show top-dose activity change, negative = inhibition, actives largely listed as inhibitors; purified TGR, DTNB reduction, TNB absorbance 405 nm; Q962Y6; also: potency is read from the fitted curve at half-maximal effect; % is scaled to controls: 0 for no effect and ±100 for the full control effect; nearly all actives have a fitted effect of over 60% in size
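TGR 20 nM + NADPH 100 uM (dispensed conc.), cpd preinc 15 min RT; start with NADPH (500 uM addition) then DTNB (15 mM addition). Kinetic TNB absorbance, 405 nm filter. Four-parameter Hill fit across titration.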
CHX counter: affects cycloheximide protein synthesis inhibition readout, counter-screen; cell reporter, cycloheximide protein synthesis inhibition counterscreen; max response, %; 300,000 tested, 12% active; AID 2314; in the data active = max response mostly above about 13%, no sharp cut-off; inactive = mostly below about 14%; also: read at 38.3 µM for the half of the compounds with a filed dose; 0% is about no effect
Numbers without * were called inactive; u = inconclusive; x = not tested or not shown. Unless noted, calls follow the shape of the dose curve; as a rule, active = well fitted curve in the direction sought with a large enough effect; inconclusive = small, poorly fitted or top-dose-only effect, or another doubt; inactive = no such curve, though single readings can be large; an effect the other way counts as inactive or inconclusive.

SMILES	Pf growth 48h	Shiga toxin inh	Pf growth 96h	NS1 function inh	Sm TGR inh	CHX counter
O=C1C2C3C=CC(C4CC34)C2C(=O)N1/N=C/c1ccc([N+](=O)[O-])s1 (stereo not drawn)	42%	28	95%	9%	2%	16
Cc1ccc(CN2CCC(CO)(CC3CCCCO3)CC2)o1 (stereo not drawn)	-5%	-4	u	7%	45µM*	0
CC(C)c1ccc(S(=O)(=O)c2cn(CC(=O)Nc3ccc(F)cc3)c3ccccc3c2=O)cc1	x	x	x	x	-1%	x
O=C(Nc1nc(-c2ccc3c(c2)OCCO3)cs1)c1ccc(S(=O)(=O)N2CCCCC2)cc1	12µM*	3	u	6%	-6%	-2
O=C(Cc1ccccc1)N/N=C/c1ccc(OC(=O)/C=C\c2ccco2)cc1	7%	49*	-20%	0%	35µM*	29*
CCOC(=O)/C(=N\Nc1ncnc2ccccc12)c1ccc(OC)cc1	168%	45	189%	-16%	5%	27*
Cc1ccc(S(=O)(=O)N2CCN(S(C)(=O)=O)C2)cc1	7%	-9	13µM*	4%	15%	1
O=C(NNC(=O)c1cc2ccccc2oc1=O)c1ccccc1	45%	62*	-23%	-21%	-3%	20*
O=C(CNC(=O)c1ccccc1F)N/N=C/c1cccs1	121%	53*	-25%	1%	-11%	30*
c1coc(C2=NCCc3ccccc32)c1	1%	7	0%	-2%	-15%	4
O=C(O)c1ccccc1/C=N/Nc1ccc(S(=O)(=O)N2CCCC2)cc1[N+](=O)[O-]	u	12	u	2%	u	0
Fc1cccc(Oc2nc3ccccc3n3cccc23)c1	2%	-9	1%	2%	-2%	7
COc1ccc(-n2c(Cc3cccn3C)nnc2SCC(=O)Nc2cccc(F)c2)cc1	8.3µM*	11	u	-17%	u	15
CCOC(=O)Cc1csc(NC(=O)CSc2nnc(C)n2C)n1	11%	-4	10µM*	2%	1%	-6
Cc1ccc(C)c(NC(=O)c2cc3ccccn3n2)c1	112%	99*	33%	-11%	-2%	27*
O=C(c1cc2nc(-c3ccco3)cc(C(F)(F)F)n2n1)N1CCCCCC1	u	18	u	-67%	35µM*	4
NC1=NC(=O)/C(=C/c2cn(CCC(=O)O)nc2-c2ccc(Cl)cc2)S1	27%	-8	-9%	-6%	0%	0
CCOC(=O)C1CCCN(C(=O)c2ccc(CS(=O)(=O)c3ccc(C)cc3)o2)C1 (stereo not drawn)	x	-15	u	6%	20µM*	-6
CNC(=S)N/N=C/c1ccc(-c2cccc(C(=O)O)c2)o1	199%	112*	159%	-4%	-33%	61*
O=C(Nc1ccc(N2CCOCC2)cc1)c1cccc(S(=O)(=O)N2CCCCCC2)c1	-9%	29	-6%	4%	0%	4
CCN(CC)c1ccc2cc(C(C)=O)c(=O)oc2c1	55%	80*	57%	-78%	8%	23
CCOC(=O)CCNc1n[nH]c(=O)[nH]c1=O	6%	-6	0%	9%	5%	-2
CC(/C=C/c1ccccc1)=N/NC(=O)C(O)c1ccccc1 (stereo not drawn)	31%	45*	-18%	-6%	5%	10
N#CC1(c2ccc(NC(=O)c3ccccc3F)cc2)CCCC1	191%	62*	u	-13%	-1%	45*
COc1ccc(CCNC(=O)c2ccc3c(c2)N(Cc2ccccc2Cl)C(=O)c2ccccc2S3)cc1OC	x	x	x	x	3%	x
SMILES	Pf growth 48h	Shiga toxin inh	Pf growth 96h	NS1 function inh	Sm TGR inh	CHX counter
CCCc1cc(=O)[nH]c(SCC(=O)N2CCN(c3ccccc3OC)CC2)n1	x	x	x	x	0%	x
Cc1cc(=O)n2c3c(sc2n1)C(=O)N(Cc1ccccc1)C3=O	-4%	-6	x	-36%	1.1µM*	-1
Cc1cccc(C(=O)Nc2nsc(N)n2)c1	4%	x	42%	x	6%	x
CCn1ccc(C(=O)Nc2ccccc2Cl)n1	-18%	63*	15%	-5%	0%	41*
Cc1ccc2c(=O)cc(C(=O)Nc3ccc(S(=O)(=O)N4CCCCCC4)cc3)oc2c1	x	x	x	x	0%	x
O=C(Nc1ccccc1N1CCN(C(=O)c2ccccc2)CC1)c1ccc(Cl)cc1	u	29	-36%	x	1%	1
COc1ccc(C)cc1NC(=O)C1CCCN(S(=O)(=O)c2cnc[nH]2)C1 (stereo not drawn)	x	-9	12µM*	-5%	-6%	-1
Cc1ccc(Nc2c(-c3cccs3)nc3nc(C)cc(C)n23)cc1	x	x	x	x	2%	x
COc1cc(OC)c(C2Nc3cccc4cccc(c34)N2)c(OC)c1	-14%	-5	26%	-3%	u	-1
CCCc1ccc(-c2cc(N)n[nH]2)cc1	x	27	104%	8%	1%	30*
CN1CCC(=O)N([C@H](CSc2ccccc2)c2ccccc2)CC1	32%	58	23%	-11%	u	18*
Cc1ccc(-c2nnc(N(C)C(=O)c3cccnc3)s2)cc1	76%	77	u	-25%	10%	34*
O=C(CSc1ccc(-c2cccnc2)nn1)N1CCCCCC1	3%	43	0%	x	-2%	-2
O=C(NCc1ccco1)c1ccc(F)c(S(=O)(=O)N2CCCCC2)c1	u	-9	u	9%	-27%	-1
CCc1ccccc1S(=O)(=O)Cc1ccc(C(=O)NCC2CCCO2)o1 (stereo not drawn)	-9%	15	9%	-7%	40µM*	8
C/C(=N\NC(=O)c1sccc1-n1cccc1)c1cccs1	-2%	54*	34%	x	0%	19
COc1ccc(CNC(=O)C2=C(C)C(=O)OC23CCN(C(C)=O)CC3)cc1	x	x	x	x	22%	x
